Measurements published in PubChem BioAssay.
Active and inactive are the calls of the source. The rule behind the calls is not given here.

Experiment: Brca1-Bard1 BiLC signal decrease – luminescence, single concentration, counter-screen for Mdm2/MdmX interaction inhibitor project, confirmation (AID 504668)
Settings: Brca1/Bard1 bimolecular luciferase complementation counterscreen, at 8 µM, stronger effect = higher value

| Structure (SMILES) | inhibition |
| --- | --- |
| O=c1c2cc(Br)ccc2nc(-c2cccc(C(F)(F)F)c2)n1O | 29.9% (active) |
| COc1ccc(NC(=O)Nc2cccc3c2O[C@H](CN(C)Cc2ccc(-c4ccccc4)cc2)[C@@H](C)CN([C@H](C)CO)C3=O)cc1 | 31% (active) |
| CCN(CC)S(=O)(=O)c1cc(OC)ccc1N=Nc1ccc(O)c2ncccc12 | 35.8% (active) |
| O=C(CSCC(=O)Nc1ccccc1)N/N=C/c1c(O)ccc2ccccc12 | 28.3% (active) |
| COc1ccc(/C=c2/sc3n(c2=O)C(c2ccccc2OC)C2=C(N=3)c3ccccc3CC2)cc1O (stereo not given) | 29.6% (active) |
| Cn1nc(-c2ccccn2)nc2c(=O)n(C)c(=O)nc1-2 | 33.8% (active) |
| COc1ccc(-c2nc(CN3CCN(c4cc(C)nc(C)c4)CC3)c(C)o2)c2ccccc12 | 34.4% (active) |
| O=C(CCCN1C(=O)/C(=C/c2cccc(Br)c2)SC1=S)Nc1ccccn1 | 31% (active) |
| CCOc1cccc2sc(NC(=O)CCS(=O)(=O)c3ccccc3)nc12 | 35.4% (active) |
| C=CCn1c(SCC(=O)Nc2ccc(F)cc2F)nc2c([nH]c3ccccc32)c1=O | 26.8% (active) |
| Oc1ccc(CNc2ccc(F)cc2)c2cccnc12 | 36% (active) |
| O=c1nc(Nc2ccc(OCc3ccccc3)cc2)sc2ncccc12 | 23.4% (active) |
| CCOc1ccc(C(=O)N/N=C(\c2ccccc2)c2ccccn2)cc1 | 30.1% (active) |
| O=C(CCl)Nc1cn(-c2ccccc2)nc1-c1ccccc1 | 33.7% (active) |
| N#Cc1c(-c2ccccc2)c(-c2ccccc2)nn(CC(=O)NNC(=O)Nc2ccc(Cl)c(Cl)c2)c1=O | 35.9% (active) |
